One assay deals with Albumin (Bos taurus) (UniProt P02769). The assay is described as follows: compounds binding labelled BSA control protein – biochemical, small-molecule microarray, Alexa647 label, 635/667 nm fluorescence, artefact control for SMM control protein annotation, profiling panel (AID 1118).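 Also: score merges 667 nm emission intensity and signal-to-noise per printed compound spot.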 Conditions: BSA-A647 binding, fluorescence 635 nm, higher = more signal.
A short description of assay [1]: probe aXIP binding to arrayed compounds – biochemical, NeuroSMM set, 635/667 nm fluorescence, primary screen (AID 1119).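 Also: probe is the protein aXip251-270 applied at 1 µg/mL to compound-printed slides; binding of probe to printed compounds measured as 667 nm fluorescence plus signal to noise.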 Conditions: small-molecule microarray, higher = more signal, called active from +8 up or from −8 down.
Assay [2] is described as follows: probe aNOTCH3 binding on compound microarray – biochemical, small-molecule microarray, 635/667 nm fluorescence, primary screen (AID 1120).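 Also: probe is a biotin-tagged antibody raised against NOTCH3 rather than NOTCH3 protein; score merges spot fluorescence near 667 nm with spot signal to noise.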 Conditions: higher = more signal.
A short description of assay [3]: probe aNOTCH2 binding on compound microarray – biochemical, small-molecule microarray, 635/667 nm fluorescence, primary screen (AID 1121).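 Also: score merges feature fluorescence read at 667 nm with its signal to noise.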 Conditions: higher = more signal.
Assay [4] deals with Carbonic anhydrase 2 (Homo sapiens) (UniProt P00918). The experiment in a line: compounds binding carbonic anhydrase 2 – biochemical, small-molecule microarray, Alexa647-labelled CAII, profiling panel (AID 1122). Conditions: CAII-A647 binding fluorescence, higher = more signal.
Assay [5] in a line: COS7 lysate on small-molecule microarray, probe aHis, 635 nm (AID 1123).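 Also: z-score combines 667nm fluorescence intensity with signal-to-noise per printed compound spot.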 Conditions: COS7 cell lysate, fluorescence, higher = more signal.
Assay [6] can be described thus: probe aLAP1 signal on lysate-treated microarray – cell lysate, small-molecule microarray, COS7 lysate, primary screen (AID 1124).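 Also: lysate comes from COS7 cells expressing LAP1 and is applied at 0.3 µg/mL; score merges spot fluorescence near 667 nm with signal-to-noise over triplicate slides.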 Conditions: probe aLAP1, fluorescence, higher = more signal.
The next assay concerns Sam68 (KHDRBS1). The assay is described as follows: compounds binding KHDRBS1 protein – biochemical, small-molecule microarray, 635 nm fluorescence, primary screen (AID 1125).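 Also: score merges 667 nm channel intensity with signal to noise over triplicate slides.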 Conditions: higher = more signal.
For assay [7], the system named is Chordin-like protein 2 (CHRDL2). The experiment in a line: compounds binding chordin-like 2 – biochemical, small-molecule microarray, 635 nm fluorescence, primary screen (AID 1126).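 Also: printed compound slides probed with Chrdl2 protein at 4 µg/mL for 1 h at 4 C; score merges 667 nm emission intensity with signal to noise over three replicate slides.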 Conditions: fluorescence 635 nm, higher = more signal.
The target in assay [8] is Concanavalin-A (Canavalia ensiformis) (UniProt P02866). The experiment in a line: compounds binding concanavalin A lectin – biochemical, small-molecule microarray, Alexa647 label, 635 nm, artefact control for SMM control protein annotation, primary screen (AID 1127).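 Also: z combines 667 nm emission intensity with signal-to-noise across three replicate slides.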 Conditions: ConA-A647 binding fluorescence, higher = more signal.
Concanavalin-A (Canavalia ensiformis), sequence (P02866 whole entry, looked up): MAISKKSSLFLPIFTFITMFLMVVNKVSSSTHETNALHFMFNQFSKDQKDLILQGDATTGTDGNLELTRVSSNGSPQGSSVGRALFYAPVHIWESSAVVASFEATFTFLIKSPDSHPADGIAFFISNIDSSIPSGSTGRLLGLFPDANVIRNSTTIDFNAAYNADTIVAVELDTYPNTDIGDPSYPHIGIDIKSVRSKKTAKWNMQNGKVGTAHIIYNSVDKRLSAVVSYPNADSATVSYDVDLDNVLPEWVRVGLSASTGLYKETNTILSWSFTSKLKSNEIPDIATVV
The nature of assay [9]: compounds binding Alexa647 anti-His antibody – biochemical, small-molecule microarray, 635 nm fluorescence, artefact control for SMM control protein annotation, primary screen (AID 1128).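 Also: score merges feature fluorescence with signal-to-noise for each printed compound spot.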 Conditions: higher = more signal.
In assay [10] the test system is Human papillomavirus type 1a E7 protein (residues 1-88). The assay is described as follows: HPV1a E7 small-molecule binders, primary screen, biochemical, small-molecule microarray, residues 1-88, 635 nm (AID 1129). Conditions: small-molecule microarray binding, fluorescence 635 nm; higher = more signal.
Assay [11] deals with Focal adhesion kinase 1 (Homo sapiens) (UniProt Q05397). The experiment in a line: PTK2 protein binding on printed compound slides – biochemical, small-molecule microarray, 635/667 nm fluorescence, BSA, DTT, primary screen (AID 1130).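 Also: composite of spot emission at 667 nm and signal to noise over triplicate slides.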 Conditions: 635 nm fluorescence, higher = more signal.
Focal adhesion kinase 1 (Homo sapiens), sequence (Q05397 whole entry, looked up): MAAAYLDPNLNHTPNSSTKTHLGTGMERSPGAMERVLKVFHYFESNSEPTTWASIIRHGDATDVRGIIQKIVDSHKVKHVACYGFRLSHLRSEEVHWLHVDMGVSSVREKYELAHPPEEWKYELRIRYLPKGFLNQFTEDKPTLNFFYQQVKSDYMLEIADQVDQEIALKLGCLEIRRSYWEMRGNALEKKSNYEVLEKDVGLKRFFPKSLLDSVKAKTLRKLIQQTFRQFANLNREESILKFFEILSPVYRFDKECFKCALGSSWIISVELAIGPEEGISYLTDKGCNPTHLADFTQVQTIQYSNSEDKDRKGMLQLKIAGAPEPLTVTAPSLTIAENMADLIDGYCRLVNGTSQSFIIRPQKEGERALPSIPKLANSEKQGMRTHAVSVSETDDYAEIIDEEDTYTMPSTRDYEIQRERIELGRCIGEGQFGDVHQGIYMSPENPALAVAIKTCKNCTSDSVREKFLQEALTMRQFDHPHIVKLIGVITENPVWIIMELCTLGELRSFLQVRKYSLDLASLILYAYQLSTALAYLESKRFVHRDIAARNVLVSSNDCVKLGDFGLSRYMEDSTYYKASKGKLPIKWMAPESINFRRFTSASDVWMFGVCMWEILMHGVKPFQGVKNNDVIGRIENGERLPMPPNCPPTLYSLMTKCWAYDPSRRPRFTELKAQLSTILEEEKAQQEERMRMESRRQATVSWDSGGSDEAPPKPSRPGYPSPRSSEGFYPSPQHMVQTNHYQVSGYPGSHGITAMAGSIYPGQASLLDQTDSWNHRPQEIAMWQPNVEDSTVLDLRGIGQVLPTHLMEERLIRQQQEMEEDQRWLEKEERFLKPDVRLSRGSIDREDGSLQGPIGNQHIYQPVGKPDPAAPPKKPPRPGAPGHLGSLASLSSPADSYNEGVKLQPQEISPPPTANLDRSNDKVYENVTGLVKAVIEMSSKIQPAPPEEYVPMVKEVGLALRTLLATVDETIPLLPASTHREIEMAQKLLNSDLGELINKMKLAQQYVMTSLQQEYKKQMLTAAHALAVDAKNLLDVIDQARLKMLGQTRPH
In assay [12] the test system is Fibrinogen (Alexa647-labelled). The assay is described as follows: Alexa647-fibrinogen binding to printed small molecules – biochemical, small-molecule microarray, 635/667 nm fluorescence, artefact control for SMM control-protein annotation, profiling panel (AID 1131).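 Also: z-score merges 667 nm fluorescence with per-spot signal-to-noise over triplicate slides.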 Conditions: fibrinogen-A647 binding fluorescence, higher = more signal.
For assay [13], the target named is Follistatin (Homo sapiens) (UniProt P19883). The experiment in a line: FST protein binding to printed compounds – biochemical, small-molecule microarray, 635/667 nm fluorescence, primary screen (AID 1132). Conditions: 635 nm fluorescence, higher = more signal.
Follistatin (Homo sapiens), sequence (P19883 whole entry, looked up): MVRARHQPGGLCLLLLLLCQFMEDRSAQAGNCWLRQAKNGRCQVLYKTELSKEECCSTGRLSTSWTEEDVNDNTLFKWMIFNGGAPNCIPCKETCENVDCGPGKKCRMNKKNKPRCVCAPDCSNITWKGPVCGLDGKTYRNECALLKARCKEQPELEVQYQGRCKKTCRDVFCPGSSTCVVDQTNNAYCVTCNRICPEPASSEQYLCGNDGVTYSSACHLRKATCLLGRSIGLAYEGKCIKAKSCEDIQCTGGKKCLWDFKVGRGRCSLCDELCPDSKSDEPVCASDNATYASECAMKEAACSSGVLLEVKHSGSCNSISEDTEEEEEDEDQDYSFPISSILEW
The target of assay [14] is Fibroblast growth factor 2 (Homo sapiens) (UniProt P09038). The assay is described as follows: basic fibroblast growth factor binding to printed compounds – biochemical, small-molecule microarray, 635/667 nm fluorescence, primary screen (AID 1133). Conditions: FGF2, fluorescence 635/667, higher = more signal.
Fibroblast growth factor 2 (Homo sapiens), sequence (P09038 whole entry, looked up): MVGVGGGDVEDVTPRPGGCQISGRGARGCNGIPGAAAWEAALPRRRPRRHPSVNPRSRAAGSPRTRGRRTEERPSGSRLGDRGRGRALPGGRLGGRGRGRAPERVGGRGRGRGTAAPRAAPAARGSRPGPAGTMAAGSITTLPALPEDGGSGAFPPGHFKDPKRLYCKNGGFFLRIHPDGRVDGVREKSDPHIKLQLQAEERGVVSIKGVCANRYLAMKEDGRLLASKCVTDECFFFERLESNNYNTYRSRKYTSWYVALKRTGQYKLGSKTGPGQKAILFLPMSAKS
A short description of assay [15]: JC-1 mitochondrial potential readout, lung cancer cells – cell-based, A549, JC-1 fluorescence, basal, 24 h, 100 nL, profiling panel (AID 1138).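 Also: A549 lung adenocarcinoma cells under basal conditions with no added stimulus; test concentration not given here.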 Conditions: higher = more signal.
The next assay concerns Lefty1. The experiment in a line: Lefty1 protein binding to printed compounds – biochemical, small-molecule microarray, 635/667 nm fluorescence, primary screen (AID 1139). Conditions: fluorescence 635/667, higher = more signal.
Assay [16] relates to wheat germ agglutinin (Triticum aestivum), Alexa647-labelled. The experiment in a line: Alexa647-WGA lectin binding to printed small molecules – biochemical, small-molecule microarray, 635/667 nm fluorescence, artefact control for SMM control-protein annotation, profiling panel (AID 1140).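 Also: score merges 667 nm feature emission with signal to noise over triplicate slides.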 Conditions: WGA-A647 binding, 635 nm fluorescence, higher = more signal.
In assay [17] the target is Luciferin 4-monooxygenase (Photinus pyralis) (UniProt P08659). The experiment in a line: inhibition of purified Photinus pyralis luciferase – biochemical, luminescence, purified enzyme, 2006 set, primary screen (AID 1141).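 Also: cell-free assay with purified firefly luciferase at 100 ng per well in PBS; test concentration not given here.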 Conditions: purified firefly luciferase, SteadyGlo luminescence, 30 min; higher = more signal, called active from +8 up or from −8 down.
Luciferin 4-monooxygenase (Photinus pyralis), sequence (P08659 whole entry, looked up): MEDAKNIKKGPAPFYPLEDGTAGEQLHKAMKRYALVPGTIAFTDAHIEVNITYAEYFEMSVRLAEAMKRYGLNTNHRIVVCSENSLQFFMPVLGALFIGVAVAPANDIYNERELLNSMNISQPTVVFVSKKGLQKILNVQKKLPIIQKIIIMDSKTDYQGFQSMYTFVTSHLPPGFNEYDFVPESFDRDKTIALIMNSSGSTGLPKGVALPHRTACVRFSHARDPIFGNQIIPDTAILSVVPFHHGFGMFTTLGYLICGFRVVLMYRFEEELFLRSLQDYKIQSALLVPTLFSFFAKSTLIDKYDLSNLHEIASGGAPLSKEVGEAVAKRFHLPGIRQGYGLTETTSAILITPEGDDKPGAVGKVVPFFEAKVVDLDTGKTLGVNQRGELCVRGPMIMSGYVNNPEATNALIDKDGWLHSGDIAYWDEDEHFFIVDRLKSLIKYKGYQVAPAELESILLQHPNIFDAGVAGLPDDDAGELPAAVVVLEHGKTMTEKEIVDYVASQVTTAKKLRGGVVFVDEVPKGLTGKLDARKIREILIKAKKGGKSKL

Active and inactive are the calls of the source.

Albumin (Bos taurus), sequence (P02769 whole entry, looked up): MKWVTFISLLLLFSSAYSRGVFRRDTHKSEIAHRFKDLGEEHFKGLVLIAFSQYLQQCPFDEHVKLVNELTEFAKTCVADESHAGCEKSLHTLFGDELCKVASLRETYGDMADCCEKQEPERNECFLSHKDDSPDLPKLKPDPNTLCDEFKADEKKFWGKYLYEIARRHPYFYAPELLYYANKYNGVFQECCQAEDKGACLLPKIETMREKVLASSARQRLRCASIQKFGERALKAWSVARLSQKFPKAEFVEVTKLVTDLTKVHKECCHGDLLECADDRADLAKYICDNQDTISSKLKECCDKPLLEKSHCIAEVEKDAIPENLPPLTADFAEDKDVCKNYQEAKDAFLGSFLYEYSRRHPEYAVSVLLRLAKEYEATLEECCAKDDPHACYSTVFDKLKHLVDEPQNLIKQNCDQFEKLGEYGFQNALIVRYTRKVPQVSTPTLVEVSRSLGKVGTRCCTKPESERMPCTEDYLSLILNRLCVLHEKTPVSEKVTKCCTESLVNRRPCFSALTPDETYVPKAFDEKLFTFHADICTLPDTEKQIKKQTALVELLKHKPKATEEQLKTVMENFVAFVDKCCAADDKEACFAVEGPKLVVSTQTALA

Regarding `COCCCNC(=O)[C@@H]1c2ccccc2C(=O)N(C2Cc3ccccc3C2)[C@H]1c1ccc(CO)cc1`, the composite z-score in the assay with Albumin (Bos taurus) was -0.423; in [2] it was -0.0584; in assay [3] it was -0.0772; in assay [4] it was 0.724; in assay [5] it was 1.19; in [6], 0.59. Moreover, the composite z-score in the assay on Sam68 (KHDRBS1) was determined as 0.749; in assay [7], 0.573; in assay [8] it was 0.286; in assay [9] it was 3.04; in assay [10], 1; in assay [11], 0.407. Besides, the composite z-score in [12] was -0.284; in assay [13] it was 1.08; in assay [14] it was 1.35; in the assay on Lefty1 it was 0.278; in [16], -0.196. Besides, the composite Z-score in assay [1] was 0.47 (inactive). Moreover, the z-score in assay [15] was 2.76; in [17], -0.714 (inactive).

For the molecule `CCOC(=O)C[C@H]1[C@H](OC(=O)c2ccc(-c3ccccc3)cc2)[C@@H](NC(=O)Cc2ccc(OC)cc2)c2cc(OCCCO)ccc2N1C(=O)Cc1ccc(OC)cc1`, the composite z-score with Albumin (Bos taurus) was 0.793; in assay [2], -0.0647; in [3], -0.112; in assay [4] it was -0.0866; in assay [5] it was 0.584; in [6] it was 0.234. Moreover, the composite z-score was 0.496 with Sam68 (KHDRBS1); -0.565 in [7]; -0.0542 in assay [8]; -0.871 in assay [9]; -0.0151 in [10]; 0.0348 in assay [11]. For the same molecule, the composite z-score in assay [12] was 0.15; in assay [13], 0.0322; in assay [14] it was -0.0269; with Lefty1 it was -0.289; in assay [16], 0.175. Besides, the composite Z-score in [1] is -0.263 (inactive). The z-score is 1.94 in assay [15] and -0.754 (inactive) in [17].

With `CN(C)CCCNC(=O)[C@@H]1c2ccccc2C(=O)N(C2CCCCC2)[C@H]1c1ccc(CO)cc1`, the composite z-score with Albumin (Bos taurus) is -0.706; in assay [2], 0.303; in assay [3] it was -0.0891; in assay [4] it was 0.672; in [5], 1.38; in assay [6], 0.337. In addition, the composite z-score is 1.29 with Sam68 (KHDRBS1); 1.06 in assay [7]; 1.08 in assay [8]; 2.58 in assay [9]; 1.24 in assay [10]; -0.0457 in assay [11]. Also, the composite z-score in assay [12] amounted to 0.508; in assay [13], 1.35; in assay [14], 1.3; in the assay on Lefty1, 1.04; in [16], 0.277. Moreover, the composite Z-score in [1] was 0.245 (inactive). Further, the z-score was 0.494 in assay [15] and 0.876 (inactive) in [17].

`CCCCC(=C=CC[C@H](O)c1ccc(OCCO)cc1)C[C@H](O)c1cc(Cl)cc(Cl)c1O`: the composite z-score in the assay with Albumin (Bos taurus) was 0.377; in [2], -0.0178; in [3], -0.133; in assay [4], 0.456; in assay [5], 0.271; in assay [6], 0.163. Also, the composite z-score turned out to be 0.805 with Sam68 (KHDRBS1); 0.44 in assay [7]; 0.72 in assay [8]; 0.323 in [9]; 0.606 in assay [10]; 0.0593 in assay [11]. For the same molecule, the composite z-score is 0.463 in assay [12]; 0.906 in assay [13]; 0.807 in assay [14]; 0.484 in the assay with Lefty1; 0.776 in assay [16]. Moreover, in assay [1], the composite Z-score was 0.671 (inactive). The z-score in [15] is 0.62; in assay [17] it was -1.39 (inactive).

For `CC(C)(C)OC(=O)CC[C@]1(C(=O)N2CCCCC2)COC(c2ccc(OCCCO)cc2)=N1`, the composite z-score with Albumin (Bos taurus) was determined as 0.939; in assay [2], 0.286; in assay [3], 0.0341; in [4], 0.862; in [5], 2.68; in [6], 1.05. In addition, the composite z-score in the assay on Sam68 (KHDRBS1) is 1.14; in [7], -0.538; in assay [8] it was 1.11; in assay [9], 2.11; in assay [10], 1.23; in assay [11], 0.857. In addition, the composite z-score in assay [12] was 1; in assay [13], 0.778; in [14], -0.0857; in the assay on Lefty1, 0.197; in assay [16] it was 1.12. Moreover, the composite Z-score in assay [1] is 1.28 (inactive). The z-score in assay [15] was -0.29; in [17], -0.3 (inactive).

These data come from PubChem BioAssay.
